In PubChem BioAssay AID602399 (Sanford-Burnham Center for Chemical Genomics, 2012):
Out of some 360,000 compounds screened, about 2,800 (0.78%) were called active. The sample holds actives, similar compounds and a random draw of the others, so the mix is not that of the screen. A number with no mark means an inactive call. No stated cut-off is given here; in the data, active means inhibition above about 26%; inactive means the rest.

Each compound was assayed on Nicotinate-nucleotide adenylyltransferase NadD (Staphylococcus aureus N315) (assay: S. aureus NadD enzyme activity blockers – biochemical, colorimetric, uHTS, primary screen (AID 602399)). Conditions: purified NadD enzyme, colorimetric absorbance read-out; at 20 µM; active compounds read high.
`CC/C(=N\NC(=O)c1ccccc1Cl)c1ccc(Br)s1` gave an inhibition of -6.6%. `COC(=O)[C@@]1(Cc2ccc(F)cc2)[C@H]2c3cc(C(=O)N4CCCC4)n(Cc4ccc(OC(F)(F)F)cc4)c3C[C@H]2CN1C(=O)c1ccccc1` was tested, and the inhibition was 13.9%. In the case of `CN(C(=O)COC(=O)c1cc(-c2ccco2)nc2ccccc12)C1CCS(=O)(=O)C1` (configuration not stated), the inhibition is reported as 87.6% (active). With `CCCCNC(=O)C[C@@H]1C[C@@]2(C(=O)OCC)CCC=C2N(Cc2cccc3ccccc23)C1=O` the inhibition was -3.88%. With `S=c1[nH]nc(Nc2ccccc2)s1` the inhibition was 31% (active). Compound `Cc1cc(C)nc(Nc2n[nH]c(-c3ccccc3N)n2)n1` has an inhibition of -2.89%. In the case of `Cc1cccc(N2CCN(C(=O)/C=C/c3ccco3)CC2)c1C`, the inhibition is reported as -1.19%. `COc1cccc(/C=C/C(=O)Nc2ccc3c(c2)OCCO3)c1` showed an inhibition of -5.58%. With `Cc1cc(NC(=O)COC(=O)/C=C/c2ccc(C)o2)no1` the inhibition was -5.17%. With `C=CC(=O)Nc1ccc(Nc2ccnc(Nc3ccc(N4CCN(C)CC4)cc3)n2)cc1` the inhibition was 42.6% (active). For `CNC(=O)c1ccc(CN(C)C(=O)c2cc(C3CC3)nc3c2cnn3C(C)C)cc1`, the inhibition was 2.58%. `COc1ccc(CN2CCn3ncc(C(=O)Nc4ccc(Cl)cc4Cl)c3C2=O)cc1` was tested, and the inhibition was -3.68%. For `COC(=O)c1c(NC(=O)COc2ccc(Cl)cc2Cl)sc2c1CC(C)(C)NC2(C)C`, the inhibition was -5.59%. `Nc1ccc2nc3c(=O)[nH]c(=S)[nH]c3nc2c1` was tested, and the inhibition was 70.1% (active). For `O=C1/C(=C/c2ccc(F)cc2)SC(=S)N1NS(=O)(=O)c1ccccc1`, the inhibition was 5.39%. For `CN1CCN(CC#CCC2(O)c3ccccc3-c3ccccc32)CC1`, the inhibition was -2.12%. `O=C(COC(=O)c1cc(=O)[nH]c2ccccc12)Nc1nc(-c2cccc(Br)c2)cs1` was tested, and the inhibition was 42.5% (active). `Fc1ccc2c(c1)C(c1cccnc1)=NNC(c1cccs1)=N2` showed an inhibition of -1.68%. In the case of `O=C(CCc1ccccc1Cl)Nc1ccc(S(=O)(=O)Nc2nccs2)cc1`, the inhibition is reported as -3.71%. `Cc1ccc(NC(=O)COc2ccc(-n3ccnc3)cc2)cc1Cl` was tested, and the inhibition was -3.03%. `O=C(CSc1nc2ccc(Nc3nc(N4CCOCC4)nc(N4CCOCC4)n3)cc2s1)NCc1ccco1` gave an inhibition of 8.01%. Compound `O=C(NCCCn1ccnc1)/C(=C\c1ccccc1F)NC(=O)c1ccccc1` has an inhibition of -0.605%. Compound `O=C(O)CCCCCCCCc1cn(CN2C(=O)c3ccccc3C2=O)nn1` has an inhibition of 1.47%. `CCOCCCNC(=O)Cc1cc(=O)[nH]c(=O)[nH]1` gave an inhibition of 4.88%. In the case of `O=C(c1ccc(C(F)(F)F)cc1)N1CCC(=O)N([C@H](COCc2ccccc2)Cc2ccccc2)CC1`, the inhibition is reported as -5.31%. `CCCCCOc1ccc(/C=C/C(=O)NCCc2nc3ccccc3[nH]2)cc1OC` gave an inhibition of 0.224%. In the case of `Clc1cccc(-c2nc3nc4ccccc4nc3n2Cc2ccco2)c1`, the inhibition is reported as -0.737%. `CCCCCN(C(=O)CCC(=O)OCC(=O)NCc1ccc(OC)cc1)c1c(N)n(CCCC)c(=O)[nH]c1=O` gave an inhibition of -7.19%. Work on `C=CCOc1cccc(C2C(C(=O)c3ccc(C)o3)=C(O)C(=O)N2CCN2CCOCC2)c1` (configuration not stated) yielded an inhibition of 6.48%. In the case of `N#Cc1c(NC(=O)CCCl)sc2c1CCCCC2`, the inhibition is reported as -2.84%. Work on `COC(C(=O)Nc1ccc(S(=O)(=O)Nc2ccc(C)c(C)c2)cc1)c1ccccc1` (configuration not stated) yielded an inhibition of -2.66%. `CC1(C)C(C=C(Cl)Cl)C1C(=O)NC(O)C(=O)c1ccccc1` (configuration not stated) gave an inhibition of -1.25%. For `NC(CSC(c1ccccc1)(c1ccccc1)c1ccc(-c2ccccc2)cc1)C(=O)O` (configuration not stated), the inhibition was 43.5% (active). `Cc1ccc(Cn2cc(CN3CC(N4CCN(C)CC4)CS3(=O)=O)nn2)cc1` (configuration not stated) showed an inhibition of -10.5%. In the case of `O=C(CC1SC(=Nc2ccccc2)N(Cc2ccccn2)C1=O)Nc1cccc(Cl)c1` (configuration not stated), the inhibition is reported as 7.98%. Work on `COc1ccc(N2CCN(c3ccc([N+](=O)[O-])nc3)CC2)cc1` yielded an inhibition of 1.06%. `CNC(=O)C1CCN(S(=O)(=O)c2c(C)noc2/C=C/c2cccc(C)c2)CC1` showed an inhibition of -4.39%. `O=C(N/N=C/c1ccccn1)c1cccc(NC(=O)c2ccc(Cl)cc2)c1` gave an inhibition of 6.47%. `COc1ccccc1-n1c(SCC(=O)O)nc2sc3c(c2c1=O)CCC3` was tested, and the inhibition was -6.38%. With `CCN(CC)c1ccc(NC(=O)CN2C(=O)NC3(CCc4ccccc43)C2=O)cc1` (configuration not stated) the inhibition was -4.85%. With `COc1ccc(Cl)cc1C(=O)NNC(=S)NC1CCCC1` the inhibition was 2.3%. `Cc1ccc(C(=O)N/C(=C/c2ccc(-c3cccc([N+](=O)[O-])c3)o2)C(=O)NCCCN(C)C)cc1` showed an inhibition of -9.94%. `Cc1ccc(C(=O)NNc2ncnc3ccccc23)cc1` gave an inhibition of -2.31%. Compound `CC(=O)Nc1cc(-c2ccc(N3CCN(C)CC3)cc2)cn2c(-c3ccc(F)cc3)cnc12` has an inhibition of 0.533%. `CC(C)CN1CCNC(=O)C1CC(=O)N(C)CC1CCOCC1` (configuration not stated) showed an inhibition of -2.31%. Work on `CC1CCN(C(=S)NC2CC3CCC2C3)CC1` (configuration not stated) yielded an inhibition of 1.51%. For `COc1ccc(OC)c(C(=O)c2coc3ccc(O)c(CN4CCOCC4)c23)c1`, the inhibition was 36.3% (active). `CC(C)c1c(C(=O)N/N=C/c2ccccc2C(=O)O)nnn1-c1nonc1N` gave an inhibition of -2.34%. Compound `Cc1nc(N)nc(Cl)c1CCC1OCCO1` has an inhibition of -2.19%. In the case of `S=c1[nH]nc(-c2cccs2)n1/N=C/c1cn(-c2ccccc2)nc1-c1ccc(Cl)cc1`, the inhibition is reported as 32.6% (active). `Cc1ccc(NC(=O)CN(C)S(=O)(=O)c2cnc[nH]2)cc1C` showed an inhibition of -2.1%. `CC1(Oc2cccc(F)c2)CCN(Cc2ccccc2OC(F)F)C1` (configuration not stated) gave an inhibition of -4.85%. `Cc1noc(/C=C/c2ccco2)c1S(=O)(=O)N1CCC(C(=O)Nc2ccc(Cl)cn2)CC1` showed an inhibition of 16.8%. `COc1cc(OC)cc(C(=O)NNC(=O)Cc2cccs2)c1` showed an inhibition of 10.7%. `CCCN(CCC)c1ccc(C(O)c2nnc(-c3ccccc3)o2)cc1` (configuration not stated) showed an inhibition of 3.67%. In the case of `COc1ccc(Cc2nnc(NC(=O)Cc3cccs3)s2)cc1`, the inhibition is reported as 32.5% (active). For `CSCC[C@H](NC(=O)NCCc1ccc(F)cc1)C(=O)O`, the inhibition was -3.24%. `COc1ccc(Cc2nc3ccc(C(=O)NCC4CCOCC4)cc3o2)cc1OC` showed an inhibition of 0%. With `Cc1ccc(N2C(=O)S/C(=C/c3cn(C)c4ccccc34)C2=O)cc1` the inhibition was 2.76%. Compound `CCC1C(C#N)=C(SC)NC2=C1C(=O)CC(C)(C)C2` (configuration not stated) has an inhibition of 0.666%. For `Cc1cccc(-c2c(NC(=O)c3ccco3)oc3ccc(Cl)cc3c2=O)c1`, the inhibition was -6.28%. In the case of `Brc1cnc(N2CCCC2)nc1N1CCCCC1`, the inhibition is reported as -5%. In the case of `CCCCn1c(N)c(N(CCOC)C(=O)c2oc3ccc(OC)cc3c2C)c(=O)[nH]c1=O`, the inhibition is reported as -3.15%. For `Cc1ccc(Nc2nc(-c3sc(NC(=O)c4ccccc4)nc3C)cs2)cc1`, the inhibition was 36.9% (active). Work on `CCOC(=O)C1Sc2[nH]c(=O)sc2C(c2ccc(Cl)cc2)C1C(=O)OCC` (configuration not stated) yielded an inhibition of 13.4%. With `COc1ccc(-c2nn(-c3ccccc3)cc2/C=N/Nc2ccccn2)cc1OC` the inhibition was 30.9% (active). With `CNC(=O)c1ccsc1NC(=O)c1ccc(S(=O)(=O)N2CCc3ccccc32)cc1` the inhibition was 11.7%. In the case of `O=Nc1c(O)cc(O)c2ccccc12`, the inhibition is reported as -0.774%. With `CCOC(=O)c1ccc(NC(=O)c2c(N)n(C)c(=O)[nH]c2=O)cc1` the inhibition was -3.34%. For `O=[N+]([O-])c1cc(S(=O)(=O)Nc2cccc(Cl)c2)ccc1N=Nc1c(O)[nH]c2ccccc12`, the inhibition was 61% (active). `COc1ccc(NC(=O)C2CCC(CNc3c(N4CCCCC4)c(=O)c3=O)CC2)c(OC)c1` (configuration not stated) was tested, and the inhibition was 1.77%. Work on `C=CCn1c(SCc2cccc(F)c2)nc2cc(C(=O)N3CCC(C(N)=O)CC3)ccc2c1=O` yielded an inhibition of -4.38%. `COc1ccc(C2CC(c3ccccc3)=NN2C(=O)CSc2nccc(=O)[nH]2)cc1` (configuration not stated) gave an inhibition of 9.94%. `CCc1ccc(C(=O)OCC(=O)NCC(F)(F)F)cc1` gave an inhibition of -0.578%. For `C[C@H](NC(=O)CC[C@H]1O[C@@H](n2ccc(=O)[nH]c2=O)[C@H](O)[C@@H]1O)c1cccc2ccccc12`, the inhibition was -3.28%. For `CC1(OC(=O)C2CCCC2)C(=O)C=C2C=C(c3ccc(C#N)cc3)OC=C2C1=O` (configuration not stated), the inhibition was 51.9% (active). For `O=C(Nc1nc2ccc([N+](=O)[O-])cc2s1)c1ccc(S(=O)(=O)N2CCCc3ccccc32)cc1`, the inhibition was 34.4% (active). Compound `CCn1c(SCC(=O)Nc2ccc(C)cc2)nc2nc3c(cc2c1=O)CCCC3` has an inhibition of 8.14%. `O=C(O)C1=NN(c2c(F)c(F)cc(F)c2F)C(=O)CC1` showed an inhibition of -2.16%. `C#CCOCCOCCOCCNc1nc(N2CCN(C(=O)C([C@@H](C)O)n3cc([C@@H](N)CCCCN)nn3)CC2)nc(N2CCN(C(=O)[C@H](CCCCN)n3cc(CN)nn3)CC2)n1` (some centres not stated) gave an inhibition of -6.21%. In the case of `Cc1ccc(Cn2c(C)nc3c(c2=O)c2nc4ccccc4nc2n3Cc2ccco2)cc1`, the inhibition is reported as 49% (active). `CCN(CC)C(=O)c1nc[nH]c1C(=O)N(C)Cc1ccccc1` showed an inhibition of -5.16%. Work on `c1ccc2c(c1)OCCOCCOCCO2` yielded an inhibition of 1.98%. With `CC(C)Oc1ccc(/C=C(\NC(=O)/C=C/c2ccco2)C(=O)NCCc2nc3ccccc3[nH]2)cc1` the inhibition was 40.3% (active). `COc1cc(C2CC(=O)N3CN(Cc4ccccc4)CSC3=C2C#N)ccc1OCc1ccccc1` (configuration not stated) was tested, and the inhibition was 31.4% (active). With `COc1ccc(NC(=O)/C(C#N)=C\c2cc(OC)c(OCc3ccc(C(=O)O)cc3)cc2Br)cc1` the inhibition was 30.5% (active). In the case of `Cc1csc(NC(=O)CSc2ccc(-c3ccc(F)cc3)nn2)n1`, the inhibition is reported as 0.514%.
